How the values were obtained:
Assay in all cases: DAPPL (digital affinity profiling via proximity ligation, sequencing); 10 mM Tris-HCl pH 7.5, 50 mM NaCl, 1 mM DTT, 4% glycerol, room temperature, 30 min; GST-TFs on glutathione beads, 16-mer random dsDNA library, 0.1% formaldehyde crosslink after washing; high values mean tight binding
Details in all cases: protein: recombinant; tags: N-terminal GST; dsDNA, one strand shown
FLI1 = molecular target: T1, FLI1 (Homo sapiens, UniProt Q01543 1-452)
T1 sequence: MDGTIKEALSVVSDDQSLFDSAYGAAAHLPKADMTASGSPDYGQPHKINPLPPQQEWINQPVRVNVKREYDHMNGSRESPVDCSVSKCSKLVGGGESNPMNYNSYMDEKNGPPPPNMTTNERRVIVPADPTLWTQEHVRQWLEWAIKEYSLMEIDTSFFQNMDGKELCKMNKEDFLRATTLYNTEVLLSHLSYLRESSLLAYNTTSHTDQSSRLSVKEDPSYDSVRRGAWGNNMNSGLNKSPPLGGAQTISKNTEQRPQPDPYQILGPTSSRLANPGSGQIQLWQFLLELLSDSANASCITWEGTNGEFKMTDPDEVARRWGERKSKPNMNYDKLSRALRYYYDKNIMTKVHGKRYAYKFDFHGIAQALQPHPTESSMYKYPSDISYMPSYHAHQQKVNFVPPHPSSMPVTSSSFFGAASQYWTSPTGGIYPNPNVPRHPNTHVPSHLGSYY
Summary of the method: (§1)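 The binding signal reported is, for every hexamer, its read frequency for a factor over its read frequency for the tag-only sample. Reads came from pools of yeast-expressed, GST-fused human transcription factors on glutathione beads, barcoded with DNA and mixed with that sample, which were incubated with 200 nmole of a random double-stranded 16-mer DNA library in Tris/NaCl/DTT/glycerol buffer at room temperature for 30 min. After washing, the pools were crosslinked with 0.1% formaldehyde, proximity-ligated with BsaI/T4 ligase for 1 h at 37 °C, PCR-amplified and sequenced on an Illumina NextSeq500.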

ELK1 = molecular target: T2, ELK1 (Homo sapiens, UniProt P19419 1-428)
T2 sequence: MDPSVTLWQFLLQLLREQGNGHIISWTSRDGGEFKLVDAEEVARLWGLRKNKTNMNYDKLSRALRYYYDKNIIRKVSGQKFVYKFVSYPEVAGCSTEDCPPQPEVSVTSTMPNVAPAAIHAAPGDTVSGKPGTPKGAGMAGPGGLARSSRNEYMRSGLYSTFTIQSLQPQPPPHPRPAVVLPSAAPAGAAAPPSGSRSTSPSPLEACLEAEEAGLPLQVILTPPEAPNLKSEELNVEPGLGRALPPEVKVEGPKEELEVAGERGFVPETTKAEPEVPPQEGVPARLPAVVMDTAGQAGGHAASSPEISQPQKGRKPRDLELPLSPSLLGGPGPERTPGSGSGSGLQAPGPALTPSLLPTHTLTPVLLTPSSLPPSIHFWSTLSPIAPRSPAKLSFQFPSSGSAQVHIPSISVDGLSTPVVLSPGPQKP
Summary of the method: as §1

GABPA = molecular target: T3, GABPA (Homo sapiens, UniProt Q06546 1-454)
T3 sequence: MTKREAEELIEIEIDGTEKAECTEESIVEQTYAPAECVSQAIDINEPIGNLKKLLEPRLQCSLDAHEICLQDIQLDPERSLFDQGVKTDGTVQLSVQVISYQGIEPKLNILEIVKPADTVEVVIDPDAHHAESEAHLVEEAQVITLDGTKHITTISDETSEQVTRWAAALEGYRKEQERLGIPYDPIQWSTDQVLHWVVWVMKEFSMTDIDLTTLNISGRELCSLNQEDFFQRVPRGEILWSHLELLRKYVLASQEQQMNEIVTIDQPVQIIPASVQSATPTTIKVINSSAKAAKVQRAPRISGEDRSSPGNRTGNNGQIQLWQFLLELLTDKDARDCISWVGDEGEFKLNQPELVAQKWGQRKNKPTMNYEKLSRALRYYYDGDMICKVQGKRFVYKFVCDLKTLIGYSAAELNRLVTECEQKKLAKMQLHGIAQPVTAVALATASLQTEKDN
Summary of the method: as §1

ERG = molecular target: T4, ERG (Homo sapiens, UniProt P11308 1-479)
T4 sequence: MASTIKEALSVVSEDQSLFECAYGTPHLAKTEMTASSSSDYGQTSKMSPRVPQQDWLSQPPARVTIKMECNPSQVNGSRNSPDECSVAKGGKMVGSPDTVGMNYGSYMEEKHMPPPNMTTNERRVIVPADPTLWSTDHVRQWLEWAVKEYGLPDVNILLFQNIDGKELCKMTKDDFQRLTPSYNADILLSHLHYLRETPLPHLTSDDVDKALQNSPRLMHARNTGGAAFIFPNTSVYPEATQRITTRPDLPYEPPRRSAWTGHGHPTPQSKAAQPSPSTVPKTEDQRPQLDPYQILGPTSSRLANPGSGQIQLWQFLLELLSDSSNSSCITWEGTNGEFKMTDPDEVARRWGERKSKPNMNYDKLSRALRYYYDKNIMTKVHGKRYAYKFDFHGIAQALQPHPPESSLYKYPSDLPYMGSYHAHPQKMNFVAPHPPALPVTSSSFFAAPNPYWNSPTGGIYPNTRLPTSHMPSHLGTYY
Summary of the method: as §1

ELF1 = ELF1 (Homo sapiens, UniProt P32519 1-619)
Summary of the method: as §1

EHF = molecular target: T5, EHF (Homo sapiens, UniProt Q9NZC4 1-300)
T5 sequence: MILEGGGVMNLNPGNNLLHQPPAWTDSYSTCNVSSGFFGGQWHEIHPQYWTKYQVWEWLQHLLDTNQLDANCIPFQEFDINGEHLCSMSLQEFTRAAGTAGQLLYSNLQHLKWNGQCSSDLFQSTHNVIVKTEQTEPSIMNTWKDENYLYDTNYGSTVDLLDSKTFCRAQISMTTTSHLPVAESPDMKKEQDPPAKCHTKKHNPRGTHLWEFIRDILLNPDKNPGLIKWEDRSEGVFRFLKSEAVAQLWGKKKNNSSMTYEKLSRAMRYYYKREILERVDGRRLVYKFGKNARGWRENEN
Summary of the method: as §1

SPI1 = SPI1 (Homo sapiens, UniProt P17947 1-270)
Summary of the method: as §1

SPIB = SPIB (Homo sapiens, UniProt Q01892 1-262)
Summary of the method: as §1

ELK3 = molecular target: T6, ELK3 (Homo sapiens, UniProt P41970 1-407)
T6 sequence: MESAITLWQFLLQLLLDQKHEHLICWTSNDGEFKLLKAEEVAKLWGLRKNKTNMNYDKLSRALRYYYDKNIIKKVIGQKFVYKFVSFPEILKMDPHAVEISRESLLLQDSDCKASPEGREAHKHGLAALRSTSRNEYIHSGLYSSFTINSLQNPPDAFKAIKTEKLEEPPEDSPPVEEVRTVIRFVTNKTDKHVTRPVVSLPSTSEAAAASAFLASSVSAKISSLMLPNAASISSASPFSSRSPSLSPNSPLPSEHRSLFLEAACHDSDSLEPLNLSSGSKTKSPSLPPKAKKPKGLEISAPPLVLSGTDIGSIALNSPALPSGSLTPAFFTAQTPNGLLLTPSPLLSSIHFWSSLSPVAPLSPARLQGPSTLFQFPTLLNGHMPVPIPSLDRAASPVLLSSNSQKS
Summary of the method: as §1

Chain of ELF1 (P32519 whole entry): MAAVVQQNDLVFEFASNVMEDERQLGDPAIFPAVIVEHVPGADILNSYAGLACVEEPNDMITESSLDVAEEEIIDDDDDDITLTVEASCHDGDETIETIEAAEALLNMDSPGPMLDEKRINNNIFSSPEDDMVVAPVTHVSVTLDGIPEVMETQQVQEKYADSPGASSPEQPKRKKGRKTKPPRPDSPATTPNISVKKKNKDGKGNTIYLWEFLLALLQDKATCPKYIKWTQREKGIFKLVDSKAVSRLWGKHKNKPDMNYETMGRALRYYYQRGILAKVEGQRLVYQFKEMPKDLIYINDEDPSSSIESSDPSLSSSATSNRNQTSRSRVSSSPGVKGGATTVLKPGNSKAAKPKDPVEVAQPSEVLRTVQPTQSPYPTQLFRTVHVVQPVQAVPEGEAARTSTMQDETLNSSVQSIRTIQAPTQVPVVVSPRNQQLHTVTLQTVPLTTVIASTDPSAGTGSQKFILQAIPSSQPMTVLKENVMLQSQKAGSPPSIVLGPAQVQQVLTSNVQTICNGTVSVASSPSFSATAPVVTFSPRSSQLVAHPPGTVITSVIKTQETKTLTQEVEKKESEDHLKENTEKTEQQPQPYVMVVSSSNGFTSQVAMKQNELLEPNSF
Chain of SPIB (Q01892 whole entry): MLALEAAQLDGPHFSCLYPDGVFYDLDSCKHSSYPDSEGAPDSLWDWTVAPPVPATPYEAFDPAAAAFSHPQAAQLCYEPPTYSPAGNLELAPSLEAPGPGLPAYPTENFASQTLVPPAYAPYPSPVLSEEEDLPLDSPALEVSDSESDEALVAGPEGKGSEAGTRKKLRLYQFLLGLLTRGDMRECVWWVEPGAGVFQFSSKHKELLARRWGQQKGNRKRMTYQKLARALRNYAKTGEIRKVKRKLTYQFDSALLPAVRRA

| Sequence | binding signal (FLI1) | binding signal (ELK1) | binding signal (GABPA) | binding signal (ERG) | binding signal (ELF1) | binding signal (EHF) | binding signal (SPI1) | binding signal (SPIB) | binding signal (ELK3) |
| --- | --- | --- | --- | --- | --- | --- | --- | --- | --- |
| GTGCTT | 1.21 fold enrichment (6-mer frequency, TF over GST control) | 1.36 fold enrichment (6-mer frequency, TF over GST control) | 1.3 fold enrichment (6-mer frequency, TF over GST control) | 1.38 fold enrichment (6-mer frequency, TF over GST control) | 1.2 fold enrichment (6-mer frequency, TF over GST control) | 1.24 fold enrichment (6-mer frequency, TF over GST control) | 1.33 fold enrichment (6-mer frequency, TF over GST control) | 1.24 fold enrichment (6-mer frequency, TF over GST control) | 1.4 fold enrichment (6-mer frequency, TF over GST control) |
| TTTGCT | 1.25 fold enrichment (6-mer frequency, TF over GST control) | 1.17 fold enrichment (6-mer frequency, TF over GST control) | 1.29 fold enrichment (6-mer frequency, TF over GST control) | 1.18 fold enrichment (6-mer frequency, TF over GST control) | 1.21 fold enrichment (6-mer frequency, TF over GST control) | 1.18 fold enrichment (6-mer frequency, TF over GST control) | 1.21 fold enrichment (6-mer frequency, TF over GST control) | 1.24 fold enrichment (6-mer frequency, TF over GST control) | 1.25 fold enrichment (6-mer frequency, TF over GST control) |
| TAAGTA | 1.21 fold enrichment (6-mer frequency, TF over GST control) | 1.26 fold enrichment (6-mer frequency, TF over GST control) | 1.28 fold enrichment (6-mer frequency, TF over GST control) | 1.22 fold enrichment (6-mer frequency, TF over GST control) | 1.24 fold enrichment (6-mer frequency, TF over GST control) | 1.19 fold enrichment (6-mer frequency, TF over GST control) | 1.16 fold enrichment (6-mer frequency, TF over GST control) | 1.22 fold enrichment (6-mer frequency, TF over GST control) | 1.22 fold enrichment (6-mer frequency, TF over GST control) |
| TCTCGA | 1.35 fold enrichment (6-mer frequency, TF over GST control) | 1.34 fold enrichment (6-mer frequency, TF over GST control) | 1.42 fold enrichment (6-mer frequency, TF over GST control) | 1.38 fold enrichment (6-mer frequency, TF over GST control) | 1.41 fold enrichment (6-mer frequency, TF over GST control) | 1.37 fold enrichment (6-mer frequency, TF over GST control) | 1.36 fold enrichment (6-mer frequency, TF over GST control) | 1.43 fold enrichment (6-mer frequency, TF over GST control) | 1.31 fold enrichment (6-mer frequency, TF over GST control) |
| ATATAA | 1.15 fold enrichment (6-mer frequency, TF over GST control) | 1.22 fold enrichment (6-mer frequency, TF over GST control) | 1.2 fold enrichment (6-mer frequency, TF over GST control) | 1.15 fold enrichment (6-mer frequency, TF over GST control) | 1.24 fold enrichment (6-mer frequency, TF over GST control) | 1.21 fold enrichment (6-mer frequency, TF over GST control) | 1.1 fold enrichment (6-mer frequency, TF over GST control) | 1.22 fold enrichment (6-mer frequency, TF over GST control) | 1.25 fold enrichment (6-mer frequency, TF over GST control) |
| TACAGA | 1.08 fold enrichment (6-mer frequency, TF over GST control) | 1.14 fold enrichment (6-mer frequency, TF over GST control) | 1.25 fold enrichment (6-mer frequency, TF over GST control) | 1.11 fold enrichment (6-mer frequency, TF over GST control) | 1.14 fold enrichment (6-mer frequency, TF over GST control) | 1.11 fold enrichment (6-mer frequency, TF over GST control) | 1.13 fold enrichment (6-mer frequency, TF over GST control) | 1.16 fold enrichment (6-mer frequency, TF over GST control) | 1.06 fold enrichment (6-mer frequency, TF over GST control) |
| TCCCAT | 1.36 fold enrichment (6-mer frequency, TF over GST control) | 1.37 fold enrichment (6-mer frequency, TF over GST control) | 1.51 fold enrichment (6-mer frequency, TF over GST control) | 1.45 fold enrichment (6-mer frequency, TF over GST control) | 1.44 fold enrichment (6-mer frequency, TF over GST control) | 1.43 fold enrichment (6-mer frequency, TF over GST control) | 1.28 fold enrichment (6-mer frequency, TF over GST control) | 1.48 fold enrichment (6-mer frequency, TF over GST control) | 1.47 fold enrichment (6-mer frequency, TF over GST control) |
| GAACTA | 1.39 fold enrichment (6-mer frequency, TF over GST control) | 1.39 fold enrichment (6-mer frequency, TF over GST control) | 1.34 fold enrichment (6-mer frequency, TF over GST control) | 1.32 fold enrichment (6-mer frequency, TF over GST control) | 1.3 fold enrichment (6-mer frequency, TF over GST control) | 1.37 fold enrichment (6-mer frequency, TF over GST control) | 1.41 fold enrichment (6-mer frequency, TF over GST control) | 1.32 fold enrichment (6-mer frequency, TF over GST control) | 1.37 fold enrichment (6-mer frequency, TF over GST control) |

Source: PMC7862700, “An all-to-all approach to the identification of sequence-specific readers for epigenetic DNA modifications on cytosine”
